Common to all, as to assay: NCI-60 one-dose screen, 48 h (100 = growth as untreated, 0 = no growth, -100 = all killed)
What all share (details): 10 µM unless noted

Experiment [1] has as its system SR leukemia.
The test system of experiment [2] is RPMI-8226 leukemia.
The test system of experiment [3] is OVCAR-8 ovarian.
Experiment [4] has as its system OVCAR-5 ovarian.
Experiment [5] relates to OVCAR-4 ovarian.
The subject of experiment [6] is SK-OV-3 ovarian.
Experiment [7] relates to IGROV1 ovarian.
Experiment [8] relates to OVCAR-3 ovarian.
Experiment [9] relates to HS 578T breast.
Experiment [10] has as its system NCI/ADR-RES ovarian.

This is part of a sample that, as a whole, favours compounds with a hit. Of some 83,000 tested, about 20% had one in any assay.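 48-hour exposure, single concentration, 96-well plates; percent growth endpoint where 0 means no net growth. Active: below 10.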 Unmarked numbers belong to inactive results. Activity calls are given as the source filed them.

On to `COc1ccc(/C=N/NC(=O)CCN2c3ccccc3Sc3ccccc32)cc1`, for which the growth in experiment [1] is 33.8%; in [2], 94%; in experiment [3], 99.3%; in experiment [4] it was 86.3%; in [5] it was 89.6%; in [6] it was 97.1%. For the same compound, the growth in experiment [7] is 66.3%; in [8], 76.4%; in experiment [9], 85.9%.
In the case of `COc1ccc(-c2csc(N(C(=O)N3CCN(c4cc5c(cc4F)c(=O)c(C(=O)O)cn5C4CC4)CC3)c3ccccc3)n2)cc1`, the growth in [1] is 10.4%; in [2], 16%; in experiment [3], 15.5%; in experiment [4] it was 12.8%; in experiment [5] it was 33.3%; in experiment [6] it was 21.8%. For the same compound, the figures for the growth in experiment [7], in experiment [8] and in [9] were 17.1%, 8.09% (active) and 40.3%, respectively.
For `CC(=O)n1nc(C(=O)OC(C)C)c2cc(C)c(C)cc21`, the growth was 84.6% in experiment [1]; 85% in [2]; 96.8% in [3]; 118% in [4]; 2.77% (active) in experiment [5]; 98.6% in experiment [6]. The growth in [7] was 106%; in experiment [8], 108%; in [9], 96.6%.
Take `COc1ccc2c(O)c(/C=C3\N=Nc4ncccc43)oc2c1C[C@H]1CCNC[C@H]1F`: the growth was -40.2% (active) in experiment [1]; 9.58% (active) in experiment [2]; 5.11% (active) in experiment [3]; 16% in experiment [4]; 2.83% (active) in [5]; 21% in [6]. Besides, the growth in experiment [7] was 2.29% (active); in experiment [8], 1.29% (active); in experiment [9], -6.5% (active).
Take `CCOC(=O)/C=C1\S/C(=N\Nc2cc(=O)[nH]c3ccc(Cl)cc23)N(c2ccccc2)C1=O`: the growth in experiment [1] was 4.23% (active); in experiment [2] it was 3.83% (active); in experiment [3], 90.1%; in [4], 111%; in [5], 76.2%; in experiment [6], 102%. In addition, the figures for the growth in experiment [7], in [8] and in experiment [9] were 62.9%, 71.4% and 99.8%, respectively.
On to `N#Cc1c(NC(=O)c2ccccc2)sc2c1CCC(=O)C2`, for which the growth in [1] was 7.72% (active); in experiment [2], -2.69% (active); in experiment [3], 14.5%; in experiment [4] it was 22.1%; in [5] it was -64.9% (active); in experiment [6], 64.7%. For the same compound, the growth in [7] was 27.4%; in experiment [8], -4.44% (active); in experiment [9], 23.3%.
Take `O=[N+]([O-])c1ccc(-c2nc(N3CCOCC3)c3c4c(sc3n2)CCCC4)cc1`: the growth in [1] was 76.4%; in experiment [2] it was 109%; in experiment [3] it was 99.8%; in [4], 95.4%; in [5] it was 92.2%; in experiment [6] it was 81.2%. Further, the values for the growth in experiment [7], in experiment [8] and in experiment [9] were 75.2%, 93.8% and 90.7%, respectively.
With `CCc1ccc(C(=O)/C=C/C23c4ccccc4C(c4ccccc42)C2C(=O)NC(=O)C23)cc1` (configuration not stated), the growth in experiment [1] was 0.497% (active); in experiment [2], -35.1% (active); in experiment [3], -20% (active); in experiment [4] it was 15.7%; in [5], 37.5%; in [6] it was 38.6%. In addition, the growth in experiment [7] is 0.604% (active); in experiment [8], -59.7% (active); in experiment [9], 41%; in experiment [10], 4.03% (active).
On to `COP(=O)(OC)C(C)(C)CC(=O)CC(C#N)(C#N)C(C#N)C#N`, for which the growth was 95.5% in [1]; 87.8% in experiment [2]; 105% in experiment [3]; 94.4% in experiment [4]; 116% in experiment [5]; 101% in [6]. The growth was 110% in experiment [7], 114% in [8], 104% in experiment [9] and 98.4% in experiment [10].
On to `COc1ccc2nc3ccc(OC)cc3c(SCCCN)c2c1`, for which the growth in experiment [1] was -30.8% (active); in experiment [2], -22.7% (active); in [3] it was 76.1%; in experiment [4], 83.2%; in experiment [5], 63.9%; in experiment [6], 95%. The growth in experiment [7] was 97.2%; in experiment [8] it was 71.3%; in experiment [9], 89.7%; in [10], 86.9%.
With `COc1ccc(/C=C2\COc3ccc(O)c(O)c3C2=O)cc1`, the growth in experiment [1] was 21.6%; in experiment [2] it was 4.17% (active); in [3] it was 7.39% (active); in experiment [4], -12.3% (active); in experiment [5] it was 48.4%; in [6] it was 63.5%. Moreover, the growth in experiment [7] is 1.03% (active); in experiment [8], 11.1%; in experiment [9], 19.5%.
Take `O=C1Nc2ccccc2[C@]12CC(c1ccccc1)=NN2`: the growth was 21.6% in [1]; 39% in [2]; 65.8% in [3]; 61.7% in experiment [4]; 84.5% in [5]; 57.1% in experiment [6]. The growth in [7] was 33.1%; in [8] it was 27.7%; in experiment [9] it was 58.4%; in [10] it was 44.9%.
Consider `Brc1c2c(c(Br)c3ccccc13)CCCC2`, for which the growth in experiment [1] was 99%; in experiment [2], 100%; in [3], 91%; in experiment [4] it was 104%; in experiment [5], 112%; in experiment [6], 89.5%. Moreover, the growth in experiment [7] is 98.1%; in experiment [8], 110%; in [9], 95.5%; in experiment [10] it was 107%.
For the compound `Nc1nc2c([nH]1)c1[nH]c3ccccc3c1c1[nH]c3ccccc3c21`, the growth in experiment [1] was -24.9% (active); in experiment [2], -22.7% (active); in [3], 57.5%; in [4] it was 85.9%; in [5], 66.8%; in experiment [6], 86.1%. Besides, the growth is 58.9% in [7], 36.6% in experiment [8], 47.2% in experiment [9] and 86.5% in experiment [10].
With `Fc1ccc(-c2nn(-c3ccccc3)cc2-c2nc3ccccc3o2)cc1`, the growth in experiment [1] is 43.6%; in experiment [2], 48.2%; in experiment [3] it was 58.8%; in experiment [4], 122%; in experiment [5], 78.1%; in experiment [6], 120%. Moreover, the growth in experiment [7] is 82.1%; in [8], 45.1%; in experiment [9] it was 82%; in experiment [10], 46.9%.
For the compound `CC(C)NC1CCC(Nc2ccnc3cc(Cl)ccc23)CC1` (configuration not stated), the growth was 84% in experiment [1]; 76% in experiment [2]; 91.7% in [3]; 104% in experiment [4]; 79.5% in [5]; 93% in experiment [6]. Moreover, the growth in experiment [7] was 109%; in experiment [8], 109%; in [9], 96.6%; in experiment [10], 108%.
As to `O=C1CC(N2C(=O)/C(=C/C(Cl)=C\c3ccc([N+](=O)[O-])cc3)SC2=S)C(=O)N1c1ccc(Cl)cc1` (configuration not stated), the growth in experiment [1] was 4.86% (active); in experiment [2] it was -1.96% (active); in experiment [3], 15.7%; in experiment [4], 40.6%; in experiment [5], 9.19% (active); in [6], 99.2%. Also, the growth is 10.2% in [7], -35.4% (active) in experiment [8], 21.7% in experiment [9] and 8.17% (active) in experiment [10].
For the compound `COc1ccc(/C(C)=C(/c2ccc(OCCCN(C)C)cc2)c2ccc(OC(=O)Cc3ccccc3)cc2)cc1`, the growth in experiment [1] is -0.597% (active); in experiment [2], 48.1%; in experiment [3], 87.6%; in [4], 85.2%; in experiment [5], 87.9%; in [6], 73.4%. For the same compound, the growth is 95% in experiment [7], 81.2% in experiment [8], 56.5% in experiment [9] and 85.1% in experiment [10].
Turning to `O=C(OCc1ccc2cccc(O)c2n1)N1CCN(C(=O)c2cc3cc(F)ccc3[nH]2)CC1`, the growth was -9.28% (active) in [1]; -26.1% (active) in experiment [2]; -40.6% (active) in experiment [3]; -84.5% (active) in experiment [4]; -71.8% (active) in [5]; 54.3% in experiment [6]. The growth in experiment [7] was -91.4% (active); in [8] it was -79.3% (active); in experiment [9], -21.2% (active); in experiment [10], -21.5% (active).
As to `Clc1ccc(CNc2c3ccccc3nc3ccccc23)cc1`, the growth is 2.32% (active) in experiment [1]; 8.02% (active) in experiment [2]; 31.9% in experiment [3]; 50.5% in experiment [4]; 33.1% in [5]; 60% in experiment [6]. The growth is 31.7% in [7], 51.1% in experiment [8], 53.8% in [9] and 36.7% in experiment [10].
With `Cc1ccc(/C=C2\CN(C(=O)OC(C)(C)C)C/C(=C\c3ccc(C)cc3)C2=O)cc1`, the growth is -13.1% (active) in experiment [1]; -25.8% (active) in experiment [2]; 25% in experiment [3]; 112% in experiment [4]; 65.4% in experiment [5]; 104% in experiment [6]. The growth was 69.3% in experiment [7], 7.18% (active) in experiment [8], 59.6% in [9] and 76.3% in experiment [10].
For the compound `O=C(CCCCC1CCSS1)Nc1ncnc2n[nH]c(-c3ccc(Oc4ccccc4)cc3)c12` (configuration not stated), the growth in experiment [1] is 32.9%; in experiment [2] it was 85.4%; in experiment [3] it was 100%; in experiment [4], 101%; in experiment [5] it was 108%; in experiment [6] it was 123%. Also, the growth in [7] was 93.5%; in experiment [8], 116%; in experiment [9], 117%; in [10] it was 89%.
With `N#C/C(=C\c1ccc(-c2ccc(Cl)cc2)o1)C(=O)Nc1ncc(Cc2ccc(Cl)cc2)s1`, the growth in [1] was 8.8% (active); in experiment [2] it was 85.2%; in [3], 8.41% (active); in [4] it was 29.7%; in [5], -56.9% (active); in experiment [6], 58.9%. For the same compound, the growth in [7] is 28.3%; in experiment [8], -49.8% (active); in experiment [9] it was 25.6%; in experiment [10] it was 26.2%.
`CCN(CC)C(=S)SC(SC(=S)N(CC)CC)C(=O)c1nnn(-c2ccc([N+](=O)[O-])cc2)c1C`: the growth was 55.3% in experiment [1]; 90.8% in experiment [2]; 101% in experiment [3]; 106% in experiment [4]; 104% in [5]; 112% in experiment [6]. Also, the growth is 71.2% in experiment [7], 98.4% in experiment [8], 113% in experiment [9] and 99.8% in [10].
Consider `CC1(C)CC[C@]2(c3nnc(-c4ccncc4)o3)CC[C@H]3C(=CC[C@H]4[C@@]3(C)CC[C@H]3C(C)(C)C(=O)CC[C@]43C)[C@@H]2C1`, for which the growth in [1] is 17%; in experiment [2], 19.2%; in [3] it was 86.9%; in [4], 96.1%; in experiment [5], 70.1%; in [6], 82.9%. Further, the growth was 71.9% in experiment [7], 45% in [8], 82.4% in experiment [9] and 82% in [10].
As for `O=C(OCc1ccc2c(Cl)cc(Cl)c(O)c2n1)n1cncn1`, the growth is 23.1% in [1]; 32.9% in [2]; 20.7% in experiment [3]; 81.8% in experiment [4]; 25.1% in [5]; 39% in experiment [6]. The growth is 32.9% in [7], 30.7% in [8], 67.4% in experiment [9] and 5.53% (active) in experiment [10].

The values are drawn from PubChem BioAssay (NCI).
